The full ranking holds about 110,000 compounds; the median of “z-score” is about -0.1, and the highest 2% start at about 2. Shown is part of a subset that was picked to be rich in the highest values. Active and inactive are the calls of the source.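 Rule for the calls: active = z-score in the third read window above 3 or below -3; inactive = the rest.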
molecular target: Metabotropic glutamate receptor 8 (Rattus norvegicus) (UniProt P70579); test: mGluR8 Gi/Go-coupled signaling modulation – cell-based, rat, thallium flux, HTS, primary screen (AID 488969); conditions: HEK293 rat mGluR8, GIRK (G protein-gated inwardly rectifying potassium channel) thallium flux, FluoZin2; at 10 µM; stronger effect = higher value; submaximal glutamate (EC20) added with thallium
Sequence (P70579 whole entry, looked up): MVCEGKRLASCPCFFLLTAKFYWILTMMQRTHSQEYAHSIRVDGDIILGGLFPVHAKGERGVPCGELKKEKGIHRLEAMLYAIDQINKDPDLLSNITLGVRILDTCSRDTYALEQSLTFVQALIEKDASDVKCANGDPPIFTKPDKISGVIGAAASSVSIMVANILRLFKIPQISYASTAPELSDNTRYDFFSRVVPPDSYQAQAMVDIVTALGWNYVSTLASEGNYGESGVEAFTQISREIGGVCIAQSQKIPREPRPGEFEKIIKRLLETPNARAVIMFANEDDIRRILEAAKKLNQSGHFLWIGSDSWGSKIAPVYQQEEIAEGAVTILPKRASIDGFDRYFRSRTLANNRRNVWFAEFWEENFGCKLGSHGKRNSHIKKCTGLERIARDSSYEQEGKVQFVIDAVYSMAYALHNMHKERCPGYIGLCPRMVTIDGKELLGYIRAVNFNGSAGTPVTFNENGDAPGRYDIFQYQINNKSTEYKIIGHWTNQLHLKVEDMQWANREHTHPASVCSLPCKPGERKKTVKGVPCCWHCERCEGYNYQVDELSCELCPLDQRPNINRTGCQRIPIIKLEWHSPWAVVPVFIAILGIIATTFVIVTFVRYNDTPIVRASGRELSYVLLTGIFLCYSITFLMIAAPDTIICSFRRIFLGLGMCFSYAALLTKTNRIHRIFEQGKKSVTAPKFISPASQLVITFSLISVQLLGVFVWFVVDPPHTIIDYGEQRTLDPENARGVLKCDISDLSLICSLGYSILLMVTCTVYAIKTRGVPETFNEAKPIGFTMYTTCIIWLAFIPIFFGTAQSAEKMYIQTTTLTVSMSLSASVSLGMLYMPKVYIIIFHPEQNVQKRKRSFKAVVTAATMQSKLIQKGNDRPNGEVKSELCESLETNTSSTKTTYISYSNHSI

SMILES | z-score
COc1ccccc1NC(=O)c1ccc(S(=O)(=O)N2CCCC2)cc1 | 3.99 (active)
CN(C)CCCNC(=O)COc1ccc(Br)cc1Cl | 0.032
Cc1ccc2nc(-c3ccc(N4C(=N)SC5CS(=O)(=O)CC54)cc3)sc2c1 (stereo not drawn) | 2.09
COc1cccc(N(CC(=O)Nc2cccc(C(C)=O)c2)S(C)(=O)=O)c1 | 4.2 (active)
O=c1[nH]cnc2sc3c(c12)CCN(Cc1ccccc1)C3 | 0.233
CC1CCC(=C(C#N)C(=O)Nc2cccc(Cl)c2)CC1 (stereo not drawn) | -0.314
CCCCS(=O)CC(CS(=O)CCCC)OC(=O)c1ccccc1 (stereo not drawn) | 0.895
CCCCNC(=S)NNC(=O)c1csc(C)c1C | 0.0325
CC(C)C(NC(=O)C1CCCCC1)C(=O)Nc1ccncc1 (stereo not drawn) | 0.244
C=CCC(NCc1ccco1)c1ccc(OC)cc1OC (stereo not drawn) | -0.246
Cc1ccc2c(Cl)cc(Cl)c(OCC(=O)Nc3cc(C)on3)c2n1 | 0.0628
COc1cc(NC(=O)c2ccco2)c(OC)cc1NC(=O)CSc1nnc(-c2cccs2)n1C | -1.07
CC(C)Sc1nc2c(c(=O)n1-c1ccc(F)cc1)SCC2 | -0.98
CCOC(=O)c1nnn(-c2nonc2N)c1COc1cc(C)c(Cl)c(C)c1 | -0.174
COc1ccc(-c2cn3c(C)c(C(=O)N4CCN(c5ccc(F)cc5)CC4)sc3n2)cc1 | 0.116
N=C1S/C(=C\c2cn[nH]c2-c2ccc(F)cc2)C(=O)N1c1ccccc1F | 0.348
CCN(CC)c1ccc2cc(C=O)c(=O)oc2c1 | 17.6 (active)
O=S(=O)(Cc1ccccc1)N1CCCC(c2nc(-c3ccc(F)cc3)no2)C1 (stereo not drawn) | -0.449
C=CCOc1ccc(CNn2c(C)n[nH]c2=S)cc1OC | 0.17
Cc1ccc(C(=O)NC(=S)NCC(=O)c2ccccc2)cc1 | -0.021
CC(/C=N\NC(=O)c1cccnc1)c1ccccc1 (stereo not drawn) | -0.201
Cc1ccc(C2CC2C(=O)NN)cc1 (stereo not drawn) | -0.033
CC1(C)CC(=O)c2sc(NC(=O)CN3C(=O)CCC3=O)nc2C1 | 2.59
N=c1oc2ccccc2cc1-c1nc(-c2ccc(Cl)cc2)cs1 | -0.248
CC1CCN(c2ccccc2NC(=S)NC(=O)c2ccc(-c3cccc([N+](=O)[O-])c3)o2)CC1 | 0.191

SMILES | z-score
CC1(C)CC(=O)CC(=Nc2ccc(C(=O)O)cc2)C1 | 2.15
C/C(=N\NC(=O)COc1ccc(C(C)(C)C)cc1)c1ccc(-n2ccnc2)cc1 | 0.123
CC(C)C(=O)NC(=S)NCC(=O)c1ccccc1 | -0.37
CCOc1ccc(OC(=O)NC(c2ccccc2)C(Cl)(Cl)Cl)cc1 (stereo not drawn) | -0.048
COc1cccc(N(CC(=O)NCc2cccnc2)S(C)(=O)=O)c1 | 3.97 (active)
Cc1ccc(C(=O)Nc2ccc(S(=O)(=O)NCc3ccco3)cc2)cc1 | 0.0377
Cc1cccc(Oc2cc(NC(=O)c3ccccc3)cc([N+](=O)[O-])c2)c1 | -0.382
CCOc1ccc(Cl)cc1CNCCNCC(C)O (stereo not drawn) | 2.17
CC(C)Cn1cnc2sc3c(c2c1=N)CCCC3 | 3.07 (active)
Cc1ccccc1-n1c(C)nnc1SCc1cc(=O)oc2ccc3ccccc3c12 | 0.0722
CCN1C(=O)c2ccc(C(=O)NCc3ccccc3)cc2C1=O | -0.278
CCOC(=O)C/C(C)=N/NC(=O)COc1ccccc1C | 0.0596
COc1ccc(OCCNc2cc(N3CCCCC3)ccc2[N+](=O)[O-])cc1 | -0.255
COC(=O)c1nnn(CC(=O)Nc2cccc(Cl)c2C)c1C(=O)OC | -0.193
CC1(C)COC(c2cc([N+](=O)[O-])ccc2Cl)=N1 | -0.41
COc1cc(-n2c(C)nc3cc(C(=O)NCCN4CCOCC4)ccc32)cc(OC)c1OC | -0.57
CC(C)c1nc(C#N)c(NCCCn2ccnc2)o1 | 0.481
Cc1cc2c(C)nc3ccccc3c2o1 | -0.371
CCNC(=S)NS(=O)(=O)c1ccccc1 | -0.195
COC(=O)c1cc2ccccn2c2c(C(=O)OC)c(C(=O)OC)cc1-2 | 0.219
CCN(CC)CCCN1C(=O)c2oc3ccccc3c(=O)c2C1c1cccc(OC)c1OC (stereo not drawn) | 0.625
Cc1ccnc(NC(=S)NC(=O)/C=C/c2ccccc2)c1 | -0.0726
CCN(CC)CCn1c(=S)[nH]c2cc3c(cc2c1=O)OCO3 | -0.565
O=C(COc1ncnc2sccc12)N1CCc2ccccc2C1 | 0.0441
N#Cc1c(N)nc2c(c1-c1ccncc1)CCCC2 | -0.232

SMILES | z-score
NC(=O)CSc1ncnc2c1cnn2Cc1ccccc1 | 4.34 (active)
CC12CC3(C)CC(C)(C1)CC(C(=O)NC(=S)NC(C)(C)C)(C2)C3 | 0.0601
COCCCNCC1C(Oc2ccc(Cl)cc2)C(=O)N1c1ccccc1C (stereo not drawn) | 0.258
CC(NC(=S)Nc1ccccc1OC(F)F)C(C)(C)C (stereo not drawn) | -0.263
O=C(Nc1nc2c(s1)CCCC2)c1cccs1 | 0.315
Cc1ccc(S(=O)(=O)Nc2cccc3cccnc23)cc1 | -0.731
CC(C)c1ccc(OCC(=O)Nc2ccc(OC(F)(F)F)cc2)cc1 | -0.173
CCN(CC)C(=O)N1c2ccccc2C=Cc2ccccc21 | -0.214
O=C(Nc1ccccc1)c1ccc(CSc2ccccn2)cc1 | -0.0973
COC(=O)Cc1nnc(NC(=O)C(C)C)s1 | 0.0291
CCC(C)n1c(SCC(=O)Nc2cc(C)on2)nc2ccccc2c1=O (stereo not drawn) | 0.0932
O=C(OCCN1C(=O)c2cccc3c(N4CCOCC4)ccc(c23)C1=O)c1ccc(Cl)cc1 | -0.758
CC1CCN(c2ncccc2C(=O)O)CC1 | 4.14 (active)
CCOc1ccc(NC(=O)CNC(=O)c2ccc(OC)c(OC)c2)cc1 | -0.166
Cc1cc(N2CCOCC2)nc2ccc(NC(=O)CCC(=O)N3CCCCC3)cc12 | -0.00221
CS(=O)(=O)N1CCC(C(=O)Nc2ccc3c(c2)OCCO3)CC1 | 0.0973
CC1(C)Cc2nc3sc4c(SCC(=O)NCc5ccccc5)ncnc4c3cc2CO1 | 2.31
OC(CSc1ccccc1Cl)CN1CCN(c2ccc(F)cc2)CC1 (stereo not drawn) | -0.618
N#CC1=C(S)N=C(N)C(c2nc(-c3ccccc3)cs2)C12CCCC2 (stereo not drawn) | 0.271
COc1ccc2c(=O)c3c(=O)n(Cc4ccco4)c(-c4ccco4)nc3oc2c1 | -0.397
Cc1ccc(Cn2cc(S(=O)(=O)c3ccc(Cl)cc3)c(=O)c3cc(F)ccc32)cc1 | -0.041
COc1ccc(/C=N/n2c(-c3cccs3)n[nH]c2=S)cc1 | 2.46
O=C(Nc1ccc(CN2CCOCC2)cc1)c1cc2ccccc2o1 | 0.834

Source: PubChem BioAssay AID488969 (Vanderbilt High Throughput Screening Facility, 2010)
